Earlier results in PubChem BioAssay AID977608.
Screen size: about 4,300 compounds; about 4,300 (100%) were called active. The limit is not given here; nearly all actives have IC50 up to about 1400 µM. The set was probably picked from earlier hits. Some of the results follow.

Test: literature IC50 values for PDB complexes, PDB-derived complexes (AID 977608)
Details: PDB protein-ligand complexes

## Cn1ncnc1[C@H]1c2n[nH]c(=O)c3cc(F)cc(c23)N[C@@H]1c1ccc(F)cc1
protein: Poly [ADP-ribose] polymerase 1 PARP1, PDB entry 4pjt
  IC50: 0.00057 µM (active)

## NC(=O)c1sc(Nc2ccccc2)nc1N
protein: Cyclin-dependent kinase 2, PDB entry 3rzb
  IC50: 100 µM (active)

## Nc1nc(Nc2cccc(S(N)(=O)=O)c2)sc1C(=O)c1ccccc1
protein: Cyclin-dependent kinase 2, PDB entry 3rni
  IC50: 6.7 µM (active)

## CS(=O)(=O)c1ccc(C(=O)Nc2cccc(-c3cn4ccnc4c(Nc4ccc(C(=O)N5CCOCC5)cc4)n3)c2)cc1
protein: Tyrosine-protein kinase BTK, PDB entry 4ot6
  IC50: 1.2 µM (active)

## O=C(Nc1ccc2[nH]nc(-c3ccncc3)c2c1)[C@@H]1CCN(CC(=O)N2CCN(c3ccc(-c4ncccn4)cc3)CC2)C1
protein: Haspin, PDB entry 4qtc
  IC50: 0.398 µM (active)
protein: Mitogen-activated protein kinase 8 JNK1, PDB entry 4qtd
  IC50: 1.08 µM (active)

## O=C1NC(=Nc2ccccc2)N=C1Cc1ccc2c(c1)OCO2
protein: Serine/threonine-protein kinase pim-1, PDB entry 4gw8
  IC50: 0.88 µM (active)

## C/C=C\CCC[C@H](C(=O)N1CCC[C@H]1C(=O)OC)N(C)C(=O)[C@H](C)NC(=O)[C@H](CC(C)C)NC(=O)C[C@H](O)[C@H](Cc1ccccc1)NC(=O)c1cc(NS(C)(=O)=O)cc(C(=O)N[C@H](C)c2ccccc2)c1
protein: Beta-secretase 1 (K75A,E77A mutation), PDB entry 4dvf
  IC50: 0.128 µM (active)

## O=C(O)c1cc2ccccc2o1
protein: Adenylate cyclase type 10 hsolAC, PDB entry 4oyp
  IC50: 1000 µM (active)

## CCc1nc(N)nc(N)c1-c1ccc2c(c1)N(CCNC(C)=O)C(=O)C(C)(C)O2
protein: human Renin, PDB entry 2g1r
  IC50: 0.02 µM (active)

## C[C@H](N[C@@H](CCc1ccccc1)C(=O)O)C(=O)N1CC=C[C@H]1C(=O)O
protein: HUMAN TESTICULAR ANGIOTENSIN I-CONVERTING ENZYME, PDB entry 1uze
  IC50: 0.00127 µM (active)

## NC[C@@](O)(c1ccc(Cl)cc1)c1ccc(-c2cn[nH]c2)cc1
protein: CAMP-DEPENDENT PROTEIN KINASE CATALYTIC SUBUNIT ALPHA, PDB entry 4axa
  IC50: 0.01 µM (active)

## NC1NC(=O)c2[nH]cnc2N1 (stereo not drawn)
protein: human Purine nucleoside phosphorylase, PDB entry 1v2h
  IC50: 5 µM (active)

## CC(=O)N[C@H]1[C@H]([C@H](O)[C@H](O)CO)O[C@@H](C(=O)O)C[C@@H]1NC(N)N
protein: Neuraminidase, PDB entry 4mwr
  IC50: 0.00041 µM (active)
protein: Neuraminidase, PDB entry 4mwx
  IC50: 0.0757 µM (active)

## CO[C@@H]([C@@H]1OC(C(=O)O)=C[C@H](NC(N)N)[C@H]1NC(C)=O)[C@H](O)CO
protein: Neuraminidase, PDB entry 4hzw
  IC50: 0.00131 µM (active)

## CO[C@@H]([C@@H]1O[C@H](C(=O)O)C[C@H](NC(N)N)[C@H]1NC(C)=O)[C@H](O)CO
protein: Neuraminidase, PDB entry 4mwu
  IC50: 0.00324 µM (active)
protein: Neuraminidase, PDB entry 4mwy
  IC50: 0.0896 µM (active)

## CC(C)[C@H](NC(=O)CCc1ccccc1)[P+](O)(O)C[C@@H](CCCCCN)C(=O)O
protein: Carboxypeptidase B, PDB entry 3wc7
  IC50: 0.0055 µM (active)

## Nc1[nH]c2c(=O)n3cnc2[n+]1[C@@H]1O[C@H](CO[P+](O)(O)O[P+](O)(O)OC[C@H]2O[C@@H]3[C@H](O)[C@@H]2O)[C@@H](O)[C@H]1O
protein: ADP-ribosyl cyclase 1, PDB entry 3u4h
  IC50: 56 µM (active)

## Nc1c2ncn3c2nc[n+]1[C@@H]1C[C@H](CO[P+](O)(O)O[P+](O)(O)OC[C@H]2O[C@@H]3[C@H](O)[C@@H]2O)[C@@H](O)[C@H]1O
protein: ADP-ribosyl cyclase 1, PDB entry 3u4i
  IC50: 129 µM (active)

## C/C(=C\CO[P+](O)(O)O[P+](O)(O)O)CN
protein: 4-hydroxy-3-methylbut-2-enyl diphosphate reductase, PDB entry 4h4d
  IC50: 0.15 µM (active)

## C/C(=C\CO[P+](O)(O)O[P+](O)(O)O)CS
protein: 4-hydroxy-3-methylbut-2-enyl diphosphate reductase, PDB entry 4h4e
  IC50: 0.21 µM (active)
